The values that follow come from PubChem BioAssay (NCI).

About 83,000 compounds went through this panel and 20% of them were active in at least one assay; those are over-represented in the sample as a whole.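 Each cell line was grown in a 96-well plate and treated with one concentration of compound for 48 hours. Values below 10 were considered active.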 Values without a mark were called inactive. Calls of active or inactive are those of the source.

Assay in all cases: NCI-60 one-dose screen, 48 h (100 = growth as untreated, 0 = no growth, -100 = all killed)
What all share (settings): 10 µM unless noted

The subject of assay [1] is NCI-H23 lung.
Assay [2] has as its system NCI-H226 lung.
Assay [3] concerns HOP-62 NSCLC.
Assay [4] concerns NCI-H460 lung.
For assay [5], the system named is HOP-92 NSCLC.
Assay [6] has as its system NCI-H522 lung.
Assay [7] relates to A549/ATCC NSCLC.
Assay [8] concerns 786-0 renal.
Assay [9] deals with COLO 205 colon.
Assay [10] concerns DU-145 prostate.
The test system of assay [11] is K-562 leukemia.
Assay [12] deals with MALME-3M melanoma.
For assay [13], the system named is MDA-MB-231 breast.
Assay [14] relates to RXF 393 renal.
Assay [15] has as its system SF-268 CNS.
Assay [16] relates to SF-295 CNS.
For assay [17], the system named is SF-539 CNS.
Assay [18] concerns UACC-257 melanoma.
Assay [19] deals with M14 melanoma.
In assay [20] the test system is NCI-H322M lung.

Consider `Oc1c(CN2CCC(N3CCOCC3)CC2)cc(Cc2cc(CN3CCC(N4CCOCC4)CC3)c(O)c3ncccc23)c2cccnc12`, for which the growth in assay [1] is 40.8%; in assay [2] it was 2.53% (active); in assay [3], 19.4%; in assay [4], 10.5%; in [5], 41.7%; in [6], 15.4%. In addition, the growth in [7] is 18.5%; in [8] it was 25.5%; in [9], 9.1% (active); in [10], 34.5%; in [11], 11.1%; in assay [12], 56.1%. Also, the growth is 8.58% (active) in assay [13]; 53.5% in assay [14]; 25.5% in assay [15]; -21.1% (active) in assay [16]; 6.51% (active) in [17]; 64.5% in assay [18]. In assay [19], the growth was 11.3%.
Consider `COc1cc(Cc2cc(-c3ccccc3)nn(Cc3ccccc3)c2=O)cc(OC)c1OC`, for which the growth in assay [1] was 37.4%; in assay [2] it was 46.2%; in assay [3], 66.1%; in assay [4], 37.3%; in [5] it was 51.1%; in assay [6] it was 28.4%. Also, the growth is 19.9% in assay [7]; 49.9% in [8]; 15.5% in [9]; 77.7% in [10]; 20.6% in [11]; 35.2% in assay [12]. Moreover, the growth in assay [13] was 50.1%; in assay [14], 31.7%; in assay [15] it was 47.4%; in assay [16], 31.5%; in assay [17], 70%; in assay [18] it was 32%. Moreover, in assay [19], the growth is 44.1%.
As for `C=C1C(=O)O[C@H]2[C@H]1CC/C(COC(=O)NCc1ccc(Cn3c(=O)sn(-c4ccc(I)cc4)c3=O)cc1)=C\CC[C@@]1(C)O[C@@H]21`, the growth was 94.8% in assay [1]; 89.6% in assay [2]; 97.8% in [3]; 91.9% in assay [4]; 54.9% in assay [5]; 2.14% (active) in assay [6]. Also, the growth in [7] is 94.9%; in assay [8], 75.2%; in assay [9] it was 36.9%; in [10], 47.9%; in [11] it was 7.33% (active); in assay [12], 82.3%. Also, the growth in assay [13] is 73.5%; in assay [14], 61.2%; in assay [15] it was 87.1%; in [16], 99.8%; in assay [17], 98.7%; in [18], 75.7%. Moreover, the growth in [19] is 73.1%.
As to `Clc1ccc2nn3c4ccccc4c(OCCN4CCOCC4)nc3c2c1`, the growth in assay [1] is 87.1%; in [2], 94.6%; in [3], 90.6%; in assay [4], 99.9%; in assay [5] it was 72.9%; in assay [6], 74.5%. In addition, the growth in assay [7] is 91.8%; in [8], 80.9%; in assay [9] it was 90%; in [10], 98.9%; in assay [11] it was 88.2%; in [12], 134%. In addition, the growth was 81.4% in assay [13]; 79.3% in assay [14]; 91.8% in assay [15]; 93.9% in [16]; 91.6% in assay [17]; 107% in assay [18].
As to `COc1ccc2c(c1)C(C)Cc1c(ncnc1-n1cnc3cc(C)ccc31)N2C` (stereo not given), the growth was 30.4% in assay [1]; 60% in assay [2]; 28.4% in assay [3]; 3.98% (active) in assay [4]; -2.48% (active) in [5]; 11.7% in assay [6]. Also, the growth in assay [7] was 13.6%; in [8], 12.3%; in assay [9], -46.9% (active); in assay [10], 10.2%; in [11] it was 7.68% (active); in assay [12], 78.7%. Besides, the growth is 28.9% in assay [13]; 35.7% in assay [14]; 26% in assay [15]; 6.97% (active) in assay [16]; 10.7% in assay [17]; 47.3% in [18]. Besides, the growth in [19] was 8.87% (active).
With `COc1cc(/C=C/C(=O)c2cccc(-n3cc(-c4ccc(Cl)cc4)[nH]c3=O)c2)ccc1O`, the growth in assay [1] is 97.5%; in [2] it was 101%; in [20], 92.6%; in assay [4], 93.7%; in [5], 56.9%; in assay [7] it was 77.3%. Besides, the growth in [8] is 84.3%; in assay [9], 124%; in assay [10], 78.1%; in [11], 17.9%; in assay [12], 87.8%; in assay [13], 86%. In addition, the growth in assay [14] is 23.7%; in assay [15], 71.7%; in [16] it was 76.7%; in assay [17], 84.2%; in assay [18], 68%; in assay [19] it was 85.8%.
With `Nc1ncnc2c1N=C(c1ccc(Cl)cc1)CC(c1cccc(Nc3ccnc4cc(Cl)ccc34)c1)N2` (stereo not given), the growth in assay [1] is 66.8%; in assay [2], 87.5%; in assay [3], 70.4%; in assay [4], 75.6%; in assay [5], 44.7%; in assay [6] it was 93.8%. For the same compound, the growth in assay [7] was 84.5%; in [8] it was 67.5%; in assay [9], 66.2%; in [10], 83.2%; in assay [11], -0.992% (active); in assay [12], 84.8%. Moreover, the growth in assay [13] was 63.5%; in [14] it was 34.1%; in assay [15], 53.4%; in [16], 67%; in assay [17] it was 76%; in assay [18] it was 105%. Further, the growth in [19] is 64.8%.
As for `Cc1ccc2c(c1)nc(C)n2-c1ncnc2c1CC(C)c1cc(O)ccc1N2C` (stereo not given), the growth in [1] is 65.7%; in assay [2], 74.1%; in assay [3], 37.8%; in [4], 19.7%; in [5], 24.7%; in assay [6], 23.6%. The growth in [7] was 31%; in assay [8], 33.4%; in assay [9] it was 98.5%; in assay [10] it was 42.1%; in [11] it was 14.8%; in assay [12], 48.9%. For the same compound, the growth in [13] is 50.8%; in assay [14], 10.7%; in assay [15] it was 44.1%; in assay [16], 11.1%; in assay [17], 28.7%; in [18], 17.9%. For the same compound, in assay [19], the growth was 15%.
